# Source: PubChem BioAssay (NCATS)
# Results filed as inconclusive are left out. A call without a number means that no potency is given here. Active and inactive are the calls of the source. Unless noted, calls come from the whole dose curve; as a rule, active = well fitted curve in the direction sought with a large enough effect; inconclusive = small, poorly fitted or top-dose-only effect, or another doubt; inactive = no such curve, though single readings can be large; an effect the other way counts as inactive or inconclusive.
# What was measured:
# [1] = target: Cytochrome P450 1A2 (Homo sapiens) (UniProt P05177); assay: p450-cyp1a2 (AID 410; calls by dose curve; note: potency is the fitted concentration of half-maximal effect)
# Method in brief: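 20nM CYP1A2 with 100uM Luciferin-ME (at Km) in 100mM KPO4; compound preincubated 10 min, NADPH regeneration added, 60 min at room temperature. Luciferin quantified by luminescence after detection reagent; normalized to 57 uM furafylline.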
# [2] = target: Glucocorticoid receptor (Homo sapiens) (UniProt P04150); assay: GR-GFP Redistribution (AID 450;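 active = compounds whose dose series gives a full or clear partial fitted curve of increased nuclear translocation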; note: potency is the fitted concentration of half-maximal effect); conditions: U2OS GR-GFP nuclear translocation, laser cytometry, 2 h
# [3] = target: Glucocorticoid receptor (Homo sapiens) (UniProt P04150); assay: GR-EFC Redistribution (AID 451; calls by dose curve; note: potency is the fitted concentration of half-maximal effect); conditions: CHO-K1 GR-EFC translocation, beta-gal luminescence, 2 h
# Method in brief: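 CHO-K1 cells expressing nuclear EA and GR-ED fragments of b-gal; compounds titrated up to 46 uM final, 2 h at 37 C. GR nuclear translocation read as complemented b-gal luminescence after 1 h RT detection.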
# [4] = target: Mitogen-activated protein kinase 10 (Mus musculus) (UniProt Q61831); assay: JNK3 AlphaScreen Assay (AID 530; active = well fitted curve in either direction with a large enough effect, not every such curve was filed as active;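 note: kinase came from lysate of stimulated human HepG2 cells; signal reports phosphorylation of biotinylated GST-cJun 1-79 at Ser73 with 10 µM ATP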)
# Method in brief: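 Pre-activated (IL-1β/TNFα) JNK3 in HepG2 lysates phosphorylates biotin-GST-cJun(1-79), 10 uM ATP; anti-phospho-cJun(Ser73) AlphaScreen read at room temperature, pH 7.6 Tris buffer. Compounds pre-incubated 15 min as titrations.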
# [5] = target: Cytochrome P450 2C9 (Homo sapiens) (UniProt P11712); assay: qHTS Assay for Inhibitors and Substrates of Cytochrome P450 2C9 (AID 883); note: potency is the fitted concentration of half-maximal effect; nearly all actives have a fitted effect of over 60% in size
# Method in brief: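 10nM CYP2C9 + 100uM Luciferin-H (=KM), 25mM KPO4; cpd 10 min 37C; NADPH regen, 60 min 37C; stop/detect with P450 Glo-Buffer 20 min; luminescence. Norm. to 57uM sulphaphenazole as full inhibition.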
# [6] = target: Cytochrome P450 3A4 (Homo sapiens) (UniProt P08684); assay: qHTS Assay for Activators of Cytochrome P450 3A4 (AID 885); note: nearly all actives have a fitted effect of over 65% in size
# Method in brief: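 Signal was normalized against complete inhibition by 57 uM ketoconazole. The reaction used 20nM CYP3A4 with 25uM Luciferin-PPXE, 10-min compound preincubation and a 60-min NADPH-supported step at RT.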
# [7] = target: Cytochrome P450 2C19 (Homo sapiens) (UniProt P33261); assay: qHTS Assay for Inhibitors and Substrates of Cytochrome P450 2C19 (AID 899); note: potency is the fitted concentration of half-maximal effect; nearly all actives have a fitted effect of over 60% in size
# Method in brief: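 Luminescent read-out of luciferin formed from Luciferin-H EGE (10uM, equal to KM). Enzyme 5nM in 50mM KPO4; compound added, 10 min at 37C, then NADPH regenerating system for 60 min at 37C. Full inhibition defined by 57uM ketoconazole.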
# [8] = target: ATP-dependent 6-phosphofructokinase (Trypanosoma brucei brucei) (UniProt O15648); assay: qHTS Assay to Find Inhibitors of T. brucei phosphofructokinase: hit validation (AID 492961)
# Method in brief: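 Luminescence from ADP-Glo reports ADP generated as T. brucei PFK (1.25 nM) phosphorylates 0.5 mM fructose-6-phosphate using 0.1 mM ATP. Reactions ran 45 min at room temperature, pH 8.0.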
# [9] = target: Ubiquitin carboxyl-terminal hydrolase 1 (Homo sapiens) (UniProt O94782); assay: Inhibitors of USP1/UAF1: Pilot qHTS (AID 504865);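 note: rhodamine fluorescence freed from ubiquitin-rhodamine substrate followed over time; top concentration of the series differs between compounds; nearly all actives have a fitted effect of over 35% in size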
# Method in brief: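 Enzyme-free wells gave the negative control, while test wells held 1nM USP1/UAF1 preincubated with compound for 15 min at room temperature. Ub-Rho at 150nM final started the reaction, and fluorescence at 480/540 nm was recorded kinetically.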
# [10] = target: DNA dC->dU-editing enzyme APOBEC-3G (Homo sapiens) (UniProt Q9HC16); assay: qHTS for inhibitors of Vif-A3G interactions: Validation (AID 588379)
# Method in brief: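 HeLa cells stably expressing Vif and A3G-eYFP, 700 cells/well, incubated overnight at 37 deg C, then exposed to compound overnight at 37 deg C. Inhibition of Vif-mediated degradation read as increased yellow fluorescence (Ex 488/Em 500-530) by laser-scanning cytometry.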
# [11] = target: Luciferin 4-monooxygenase (Photinus pyralis) (UniProt P08659); assay: Biochemical firefly luciferase enzyme assay for NPC (AID 624030);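 note: purified P. pyralis luciferase at 10 nM with luciferin and ATP substrate; nearly all actives have a fitted effect of over 70% in size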
# Method in brief: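 Purified P. pyralis luciferase at 10 nM in 50 mM Tris Acetate (final), luminescence read within 5 minutes of enzyme addition to compounds. Activity normalised to PTC124 versus DMSO; concentration-response curves classed by r2, magnitude and activity.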
# [12] = S16 Schwann cell viability assay (CellTiter-Glo assay) (AID 624031);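 note: native untransfected S16 rat Schwann cells; cellular ATP luminescence as a viability measure; nearly all actives have a fitted effect of over 70% in size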
# Method in brief: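 Parental S16 cells, 24 h compound, 37 °C. ATP-luminescence viability; DMSO = 0% activity, empty wells as reference; curves classified by fit quality and efficacy.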
# [13] = S16 Schwann cell PMP22 intronic element firefly luciferase assay (AID 624032); note: nearly all actives have a fitted effect of over 30% in size
# Method in brief: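 Rat S16 Schwann cells stably carrying firefly luciferase driven by a PMP22 intronic element, in 10% FBS, treated 24 h at 37 C. ONE-Glo luminescence normalized to PTC124 control and DMSO (0%); curves classed by r2, magnitude and activity.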
# [14] = P-glycoprotein substrates identified in KB-3-1 adenocarcinoma cell line, qHTS therapeutic library screen (AID 1346986); note: nearly all actives have a fitted effect of over 60% in size
# Method in brief: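 KB-3-1 parental and colchicine-selected P-gp-overexpressing KB-8-5-11 cells (colchicine omitted during assay), 500 cells/well, dosed in dose-response for 72 h at 37 °C; CellTiter-Glo luminescence. Cytotoxic: curve class -1.1 to -2.4, max response >50%, AC50 < 10 uM.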
# [15] = P-glycoprotein substrates identified in KB-8-5-11 adenocarcinoma cell line, qHTS therapeutic library screen (AID 1346987); note: nearly all actives have a fitted effect of over 65% in size
# Method in brief: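 KB-8-5-11, a colchicine-selected P-gp-overexpressing KB-3-1 subline, was grown without colchicine for the assay. Cells were seeded at 500 cells/well, dosed in concentration-response and incubated 72 h at 37 degree C, 5% CO2. Viability was read by CellTiter-Glo luminescence.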
# [16] = Primary qHTS for inhibitors of SARS-S pseudo-typed particle cell entry (AID 1479145; calls by dose curve; note: nearly all actives have a fitted effect of over 45% in size)
# [17] = Primary qHTS for Huh7 cytotoxicity: counterscreen for inhibitors of MERS-S pseudotyped particle cell entry (AID 1479147; calls by dose curve); conditions: outcome: dose series up to 57.1 µM unless noted
# [18] = Primary qHTS for inhibitors of MERS-S pseudo-typed particle cell entry (AID 1479149; calls by dose curve; note: nearly all actives have a fitted effect of over 60% in size)
# [19] = Cytotoxicity counterscreen for inhibitors of SARS-CoV-2 cell entry (AID 1645845; calls by dose curve; note: nearly all actives have a fitted effect of over 50% in size)
# Method in brief: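 HEK293-ACE2 cells (Expi293F stably expressing human ACE2) seeded overnight, then compound for 1 h plus 48 h at 37C. Viability as ATP content by luminescence; normalized to wells with cells and media-only wells.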
# [20] = Primary qHTS to identify inhibitors of SARS-CoV-2 cell entry (AID 1645846; calls by dose curve; note: nearly all actives have a fitted effect of over 45% in size); conditions: activity change, negative = inhibition: at 57.1 µM (top of the series) unless noted
# Method in brief: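 Using luciferase-reporting pseudoviruses carrying Wuhan-Hu-1 spike, the screen tracks entry into stably ACE2-expressing cells over 48 hr. Activity is expressed relative to spike particles versus particles lacking any fusion protein.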
# [21] = Primary qHTS for inhibitors of nuclear receptor binding SET domain protein 2 (NSD2) in an isogenic RCH-ACV NSD2 p.E1099K mutant (9B) (AID 1645876); note: nearly all actives have a fitted effect of over 70% in size
# [22] = target: Glutathione peroxidase 1 (Homo sapiens) (UniProt P07203); assay: Primary qHTS Assay for Inhibitors of Recombinant Selenoprotein Glutathione Peroxidase 1 (GPX1) (AID 1845191); note: nearly all actives have a fitted effect of over 65% in size
# Method in brief: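 GR-coupled assay: compounds preincubated 30 min at room temperature with GPX1, then reaction started with CHP; final 10 nM GPX1, 1 mM GSH, 0.5 mM CHP, 0.5 mM NADPH, 100 nM GR, 0.01% BSA, pH 7.5 Tris buffer. NADPH fluorescence (340/450 nm) read at 0 and 15 min.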
# [23] = target: Phospholipid hydroperoxide glutathione peroxidase GPX4 (Homo sapiens) (UniProt P36969); assay: Primary qHTS Assay for Inhibitors of Recombinant Selenoprotein Glutathione Peroxidase 4 (GPX4) (AID 1845192); note: nearly all actives have a fitted effect of over 65% in size
# Method in brief: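 GR-coupled assay: recombinant GPX4 preincubated 30 min with compound at room temperature; final 200 nM GPX4, 1 mM GSH, 0.5 mM cumene hydroperoxide, 0.5 mM NADPH, 100 nM GR, 0.01% BSA, pH 7.5 Tris. NADPH fluorescence (340/450 nm) read at 0 and 15 min.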
# 3D7 = assay: qHTS profiling for inhibitors of Plasmodium falciparum proliferation (AID 504749); note: nearly all actives have a fitted effect of over 60% in size; note: potency is the fitted concentration of half-maximal effect; conditions: P. falciparum in erythrocytes, SYBR Green DNA, 72 h; series mostly up to 28.7 µM
# Method in brief: (§1)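 P. falciparum-infected erythrocytes (0.3% parasitemia, 2.5% hematocrit) incubated with compound 72 h at 37 C, 5% CO2. Parasite DNA detected by SYBR Green after lysis, overnight at room temperature; normalised to 0.29 uM artemisinin and DMSO.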
# 7G8 = assay: as above; conditions: P. falciparum in erythrocytes, SYBR Green DNA, 72 h; series mostly up to 28.7 µM
# Method in brief: as §1
# AS120 = assay: as above; conditions: P. falciparum in erythrocytes, SYBR Green DNA, 72 h; series mostly up to 28.7 µM
# Method in brief: as §1
# C2A = assay: as above; conditions: P. falciparum in erythrocytes, SYBR Green DNA, 72 h; series mostly up to 28.7 µM
# Method in brief: as §1
# CP191 = assay: as above; conditions: P. falciparum in erythrocytes, SYBR Green DNA, 72 h; series mostly up to 28.7 µM
# Method in brief: as §1
# CP192 = assay: as above; conditions: P. falciparum in erythrocytes, SYBR Green DNA, 72 h; series mostly up to 28.7 µM
# Method in brief: as §1
# CP237 = assay: as above; conditions: P. falciparum in erythrocytes, SYBR Green DNA, 72 h; series mostly up to 28.7 µM
# Method in brief: as §1
# CP256 = assay: as above; conditions: P. falciparum in erythrocytes, SYBR Green DNA, 72 h; series mostly up to 28.7 µM
# Method in brief: as §1
# CP262 = assay: as above; conditions: P. falciparum in erythrocytes, SYBR Green DNA, 72 h; series mostly up to 28.7 µM
# Method in brief: as §1
# CP269 = assay: as above; conditions: P. falciparum in erythrocytes, SYBR Green DNA, 72 h; series mostly up to 28.7 µM
# Method in brief: as §1
# CP297 = assay: as above; conditions: P. falciparum in erythrocytes, SYBR Green DNA, 72 h; series mostly up to 28.7 µM
# Method in brief: as §1
# CP315 = assay: as above; conditions: P. falciparum in erythrocytes, SYBR Green DNA, 72 h; series mostly up to 28.7 µM
# Method in brief: as §1
# Dd2 = assay: as above; conditions: P. falciparum in erythrocytes, SYBR Green DNA, 72 h; series mostly up to 28.7 µM
# Method in brief: as §1
# GB4 = assay: as above; conditions: P. falciparum in erythrocytes, SYBR Green DNA, 72 h; series mostly up to 28.7 µM
# Method in brief: as §1
# ICS = assay: as above; conditions: P. falciparum in erythrocytes, SYBR Green DNA, 72 h; series mostly up to 28.7 µM
# Method in brief: as §1
# JCK = assay: as above; conditions: P. falciparum in erythrocytes, SYBR Green DNA, 72 h; series mostly up to 28.7 µM
# Method in brief: as §1
# PC49 = assay: as above; conditions: P. falciparum in erythrocytes, SYBR Green DNA, 72 h; series mostly up to 28.7 µM
# Method in brief: as §1
# TAB113 = assay: as above; conditions: P. falciparum in erythrocytes, SYBR Green DNA, 72 h; series mostly up to 28.7 µM
# Method in brief: as §1
# TAB165 = assay: as above; conditions: P. falciparum in erythrocytes, SYBR Green DNA, 72 h; series mostly up to 28.7 µM
# Method in brief: as §1
# W2 = assay: as above; conditions: P. falciparum in erythrocytes, SYBR Green DNA, 72 h; series mostly up to 28.7 µM
# Method in brief: as §1
# Chain of Glucocorticoid receptor (Homo sapiens) (P04150 whole entry, looked up, the tested form may be a part): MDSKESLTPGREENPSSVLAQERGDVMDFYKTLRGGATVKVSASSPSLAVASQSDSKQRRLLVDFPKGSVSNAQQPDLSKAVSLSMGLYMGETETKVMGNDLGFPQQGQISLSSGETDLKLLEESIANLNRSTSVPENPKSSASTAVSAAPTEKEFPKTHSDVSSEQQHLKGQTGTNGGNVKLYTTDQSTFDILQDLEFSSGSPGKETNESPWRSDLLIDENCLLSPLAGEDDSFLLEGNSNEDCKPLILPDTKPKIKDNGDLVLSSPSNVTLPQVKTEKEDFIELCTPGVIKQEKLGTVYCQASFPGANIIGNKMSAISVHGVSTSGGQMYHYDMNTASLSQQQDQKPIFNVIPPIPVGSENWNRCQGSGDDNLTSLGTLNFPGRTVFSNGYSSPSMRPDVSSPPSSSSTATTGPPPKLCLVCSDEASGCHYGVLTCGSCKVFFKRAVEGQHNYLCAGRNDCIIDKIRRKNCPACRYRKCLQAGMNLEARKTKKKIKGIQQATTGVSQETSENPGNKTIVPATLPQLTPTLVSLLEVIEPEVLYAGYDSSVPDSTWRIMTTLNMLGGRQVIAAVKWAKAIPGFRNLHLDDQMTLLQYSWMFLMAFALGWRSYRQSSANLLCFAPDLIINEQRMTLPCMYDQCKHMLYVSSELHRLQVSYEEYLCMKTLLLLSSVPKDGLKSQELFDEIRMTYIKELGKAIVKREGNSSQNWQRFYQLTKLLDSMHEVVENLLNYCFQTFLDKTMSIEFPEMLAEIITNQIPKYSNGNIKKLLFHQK
# Chain of Luciferin 4-monooxygenase (Photinus pyralis) (P08659 whole entry, looked up): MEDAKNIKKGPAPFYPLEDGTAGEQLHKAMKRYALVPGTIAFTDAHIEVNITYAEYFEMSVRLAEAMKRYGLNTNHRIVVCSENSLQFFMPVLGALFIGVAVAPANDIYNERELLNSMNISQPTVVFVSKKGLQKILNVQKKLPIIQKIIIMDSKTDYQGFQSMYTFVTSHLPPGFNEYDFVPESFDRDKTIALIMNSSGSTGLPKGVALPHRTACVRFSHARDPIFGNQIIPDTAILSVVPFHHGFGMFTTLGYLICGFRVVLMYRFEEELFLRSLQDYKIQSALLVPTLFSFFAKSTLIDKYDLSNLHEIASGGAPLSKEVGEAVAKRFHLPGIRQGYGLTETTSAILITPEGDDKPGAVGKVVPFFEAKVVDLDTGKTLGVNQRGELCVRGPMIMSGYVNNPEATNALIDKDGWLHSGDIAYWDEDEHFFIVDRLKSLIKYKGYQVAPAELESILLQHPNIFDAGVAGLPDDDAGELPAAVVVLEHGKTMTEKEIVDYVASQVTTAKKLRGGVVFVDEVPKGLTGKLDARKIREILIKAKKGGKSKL
# Chain of DNA dC->dU-editing enzyme APOBEC-3G (Homo sapiens) (Q9HC16 whole entry, looked up): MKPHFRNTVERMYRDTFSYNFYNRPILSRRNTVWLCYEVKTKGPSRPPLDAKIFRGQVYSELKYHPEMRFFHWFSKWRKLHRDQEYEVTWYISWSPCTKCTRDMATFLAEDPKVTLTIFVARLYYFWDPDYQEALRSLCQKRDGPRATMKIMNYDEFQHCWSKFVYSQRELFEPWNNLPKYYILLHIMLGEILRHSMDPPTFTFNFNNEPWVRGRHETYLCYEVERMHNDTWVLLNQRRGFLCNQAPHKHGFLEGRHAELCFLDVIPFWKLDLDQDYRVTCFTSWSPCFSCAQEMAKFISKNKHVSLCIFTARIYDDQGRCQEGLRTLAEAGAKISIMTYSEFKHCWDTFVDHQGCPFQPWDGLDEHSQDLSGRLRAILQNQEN
# Chain of Phospholipid hydroperoxide glutathione peroxidase GPX4 (Homo sapiens) (P36969 whole entry, looked up): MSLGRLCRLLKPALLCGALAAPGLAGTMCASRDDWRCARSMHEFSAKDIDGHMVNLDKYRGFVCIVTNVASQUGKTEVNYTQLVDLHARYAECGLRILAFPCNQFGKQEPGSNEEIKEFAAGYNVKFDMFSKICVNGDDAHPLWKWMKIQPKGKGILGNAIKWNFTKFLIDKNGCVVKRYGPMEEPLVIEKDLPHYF
# Chain of ATP-dependent 6-phosphofructokinase (Trypanosoma brucei brucei) (O15648 whole entry, looked up): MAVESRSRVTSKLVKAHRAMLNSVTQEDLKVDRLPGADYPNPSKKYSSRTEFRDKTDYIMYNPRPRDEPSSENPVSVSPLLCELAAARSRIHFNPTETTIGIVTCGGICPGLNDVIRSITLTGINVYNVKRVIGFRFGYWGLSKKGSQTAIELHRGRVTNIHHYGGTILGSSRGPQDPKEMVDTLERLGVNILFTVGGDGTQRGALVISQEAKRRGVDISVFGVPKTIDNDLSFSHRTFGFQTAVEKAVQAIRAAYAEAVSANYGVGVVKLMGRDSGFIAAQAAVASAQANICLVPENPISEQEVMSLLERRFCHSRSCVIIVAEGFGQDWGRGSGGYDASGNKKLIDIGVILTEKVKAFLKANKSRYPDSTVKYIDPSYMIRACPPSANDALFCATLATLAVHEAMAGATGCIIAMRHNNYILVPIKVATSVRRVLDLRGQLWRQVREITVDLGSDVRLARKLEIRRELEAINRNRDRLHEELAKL
# Chain of Cytochrome P450 1A2 (Homo sapiens) (P05177 whole entry, looked up): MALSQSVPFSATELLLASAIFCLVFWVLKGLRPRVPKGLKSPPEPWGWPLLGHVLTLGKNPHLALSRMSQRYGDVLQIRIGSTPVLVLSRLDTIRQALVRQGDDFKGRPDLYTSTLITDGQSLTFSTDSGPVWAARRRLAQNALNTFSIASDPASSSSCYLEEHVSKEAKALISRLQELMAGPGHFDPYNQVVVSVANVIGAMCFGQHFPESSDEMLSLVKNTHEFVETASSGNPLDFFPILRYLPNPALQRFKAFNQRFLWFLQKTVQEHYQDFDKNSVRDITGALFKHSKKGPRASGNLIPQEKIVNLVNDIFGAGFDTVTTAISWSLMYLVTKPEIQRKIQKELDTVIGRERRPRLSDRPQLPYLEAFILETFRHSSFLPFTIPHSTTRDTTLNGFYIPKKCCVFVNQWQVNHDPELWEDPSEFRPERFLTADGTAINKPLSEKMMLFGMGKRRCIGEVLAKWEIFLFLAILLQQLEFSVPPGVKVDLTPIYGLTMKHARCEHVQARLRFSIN
# Chain of Glutathione peroxidase 1 (Homo sapiens) (P07203 whole entry, looked up): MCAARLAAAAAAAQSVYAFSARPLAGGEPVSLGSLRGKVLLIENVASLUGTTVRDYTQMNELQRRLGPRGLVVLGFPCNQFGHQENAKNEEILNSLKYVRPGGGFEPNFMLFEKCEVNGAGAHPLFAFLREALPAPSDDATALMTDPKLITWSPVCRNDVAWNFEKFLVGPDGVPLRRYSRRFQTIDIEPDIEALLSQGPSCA
# Chain of Cytochrome P450 2C19 (Homo sapiens) (P33261 whole entry, looked up): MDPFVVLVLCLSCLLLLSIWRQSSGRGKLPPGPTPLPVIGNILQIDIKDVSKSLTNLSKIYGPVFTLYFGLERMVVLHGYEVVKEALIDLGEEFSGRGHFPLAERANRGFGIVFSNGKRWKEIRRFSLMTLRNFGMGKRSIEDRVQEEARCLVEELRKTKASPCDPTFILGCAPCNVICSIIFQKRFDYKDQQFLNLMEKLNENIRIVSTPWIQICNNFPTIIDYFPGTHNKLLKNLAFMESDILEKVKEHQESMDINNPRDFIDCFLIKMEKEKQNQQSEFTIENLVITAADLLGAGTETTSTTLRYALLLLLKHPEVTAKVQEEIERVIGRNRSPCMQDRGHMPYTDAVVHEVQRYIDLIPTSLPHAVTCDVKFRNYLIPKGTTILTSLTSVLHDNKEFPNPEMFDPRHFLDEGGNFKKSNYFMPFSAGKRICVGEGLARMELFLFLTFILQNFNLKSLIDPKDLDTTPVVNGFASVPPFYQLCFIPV
# Chain of Cytochrome P450 3A4 (Homo sapiens) (P08684 whole entry, looked up): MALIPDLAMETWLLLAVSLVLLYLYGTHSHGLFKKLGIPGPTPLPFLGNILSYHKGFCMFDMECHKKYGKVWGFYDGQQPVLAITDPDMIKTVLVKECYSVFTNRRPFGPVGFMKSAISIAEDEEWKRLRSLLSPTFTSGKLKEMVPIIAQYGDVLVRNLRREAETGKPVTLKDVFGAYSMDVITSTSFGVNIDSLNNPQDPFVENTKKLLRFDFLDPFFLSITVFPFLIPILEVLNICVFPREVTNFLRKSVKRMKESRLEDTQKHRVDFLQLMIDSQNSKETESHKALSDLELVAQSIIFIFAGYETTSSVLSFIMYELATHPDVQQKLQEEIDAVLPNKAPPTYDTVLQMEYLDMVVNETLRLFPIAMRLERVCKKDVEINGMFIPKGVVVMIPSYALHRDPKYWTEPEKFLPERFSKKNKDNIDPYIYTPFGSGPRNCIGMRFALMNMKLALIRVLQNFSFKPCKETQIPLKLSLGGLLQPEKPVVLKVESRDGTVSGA
# Chain of Ubiquitin carboxyl-terminal hydrolase 1 (Homo sapiens) (O94782 whole entry, looked up): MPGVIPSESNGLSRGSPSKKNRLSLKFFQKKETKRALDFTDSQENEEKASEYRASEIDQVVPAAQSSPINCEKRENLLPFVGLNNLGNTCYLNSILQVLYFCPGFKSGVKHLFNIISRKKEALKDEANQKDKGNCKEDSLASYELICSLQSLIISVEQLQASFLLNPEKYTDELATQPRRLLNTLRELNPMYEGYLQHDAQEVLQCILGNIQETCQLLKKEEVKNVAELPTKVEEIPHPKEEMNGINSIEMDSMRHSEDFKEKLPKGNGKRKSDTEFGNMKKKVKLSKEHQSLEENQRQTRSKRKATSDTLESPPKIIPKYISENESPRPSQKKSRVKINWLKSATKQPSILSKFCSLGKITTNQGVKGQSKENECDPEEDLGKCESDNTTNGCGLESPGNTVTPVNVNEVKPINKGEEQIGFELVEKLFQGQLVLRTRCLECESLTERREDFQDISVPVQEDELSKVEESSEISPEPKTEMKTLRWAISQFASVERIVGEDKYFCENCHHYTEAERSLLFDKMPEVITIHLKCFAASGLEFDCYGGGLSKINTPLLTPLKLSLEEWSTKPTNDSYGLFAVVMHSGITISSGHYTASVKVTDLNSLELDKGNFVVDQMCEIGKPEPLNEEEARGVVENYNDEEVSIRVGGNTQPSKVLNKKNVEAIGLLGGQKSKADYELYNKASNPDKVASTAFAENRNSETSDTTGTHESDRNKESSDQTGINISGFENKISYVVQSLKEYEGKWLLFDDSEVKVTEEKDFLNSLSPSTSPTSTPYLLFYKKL
smiles,measurement,setting,value
Cc1cccc([C@H](C)c2cnc[nH]2)c1C,Potency,[1],0.158 µM (active)
same,Potency,[2],> 46 µM (inactive)
same,Potency,[3],> 46 µM (inactive)
same,outcome,[4],inactive
same,Potency,[5],0.199 µM (active)
same,Potency,[6],inactive
same,Potency,[7],5.01 µM (active)
same,Potency,[8],inactive
same,Potency,[9],inactive
same,Potency,[10],inactive
same,Potency,[11],inactive
same,Potency,[12],inactive
same,Potency,[13],inactive
same,Potency,[14],inactive
same,Potency,[15],inactive
same,Potency,[16],inactive
same,outcome,[17],inactive
same,Potency,[18],inactive
same,Potency,[19],inactive
same,Potency,[20],inactive
same,Potency,[21],inactive
same,Potency,[22],inactive
same,Potency,[23],inactive
same,Potency,3D7,inactive
same,Potency,7G8,7.94 µM (active)
same,Potency,AS120,inactive
same,Potency,C2A,inactive
same,Potency,CP191,7.08 µM (active)
same,Potency,CP192,inactive
same,Potency,CP237,11.2 µM (active)
same,Potency,CP256,7.08 µM (active)
same,Potency,CP262,inactive
same,Potency,CP269,inactive
same,Potency,CP297,10.7 µM (active)
same,Potency,CP315,inactive
same,Potency,Dd2,11.2 µM (active)
same,Potency,GB4,8.49 µM (active)
same,Potency,ICS,12.6 µM (active)
same,Potency,JCK,inactive
same,Potency,PC49,inactive
same,Potency,TAB113,inactive
same,Potency,TAB165,4.47 µM (active)
same,Potency,W2,10.7 µM (active)
